The values that follow come from PubChem BioAssay (NCI).

What all share (experiment): NCI-60 one-dose screen, 48 h (100 = growth as untreated, 0 = no growth, -100 = all killed)
What all share (conditions): 10 µM unless noted

Test [1] has as its system RPMI-8226 leukemia.
The subject of test [2] is OVCAR-8 ovarian.
Test [3] has as its system OVCAR-5 ovarian.
Test [4] relates to OVCAR-4 ovarian.
In test [5] the test system is SK-OV-3 ovarian.
The subject of test [6] is OVCAR-3 ovarian.
In test [7] the test system is HS 578T breast.
Test [8] relates to NCI/ADR-RES ovarian.
Test [9] relates to T-47D breast.
Test [10] relates to IGROV1 ovarian.

Compounds without any hit were thinned out: in the full panel of roughly 83,000, 20% have a hit.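 How to read the values: 0–100, growth inhibition (40 = 60% inhibited); 0, no net growth; -100 to 0, cell death (-40 = 40% of starting cells died; -100 = all dead).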 Values without a mark were called inactive. Active and inactive are the calls of the source. How the source made its calls: active means growth percent below 10; inactive means the rest.

Regarding `O=c1[nH]c2ccccc2cc1-c1nc2ccncc2[nH]1`, the growth was -0.575% (active) in test [1]; 88.7% in [2]; 112% in [3]; 85.5% in [4]; 90.5% in test [5]; 90.9% in test [6]. Also, the growth in [7] is 76.1%; in test [8], 108%; in test [9], 77.8%.
Turning to `CCCS(=O)(=O)Nc1ccc(F)c(C(=O)c2c[nH]c3ncc(-c4ccc(OCCCC5CCCCN5)nc4)cc23)c1F` (stereo not given), the growth in [1] is 64%; in test [2], 88.9%; in [3], 78.1%; in test [4], 83.6%; in [5], 11.6%; in test [6], 89.6%. In addition, the growth in [7] was 9.28% (active); in test [8], 100%; in test [9], 17.7%.
For the molecule `CNc1cccc2c1C(=O)c1cccc(N)c1C2=O`, the growth was 38.9% in test [1]; 64.5% in test [2]; 73.8% in test [3]; 57.6% in test [4]; 60.5% in [5]; 32.2% in test [6]. Besides, the growth is 19.4% in [7], 85% in [8] and 45.9% in [9].
`CCOCCc1c(O)nc(SC)[nH]c1=O`: the growth in test [1] is 94.4%; in [2], 103%; in test [3], 87.3%; in test [4], 108%; in test [5] it was 102%; in test [6] it was 186%. Further, the figures for the growth in [7], in [8] and in test [9] were 92.9%, 96.5% and 110%, respectively.
For `O=CN1N=C(c2ccc(F)cc2)CC1c1cccc(Nc2ccnc3cc(C(F)(F)F)ccc23)c1` (stereo not given), the growth is 24.6% in test [1]; 41.5% in test [2]; 95.2% in [3]; 41% in test [4]; 69.1% in test [5]; 59.8% in test [6]. For the same molecule, the growth in test [7] is 73.5%; in test [8] it was 47.4%; in test [9], 26.4%.
With `COc1cc(F)c(-c2nc3c(C)cccc3n2Cc2c(F)cccc2F)c(F)c1`, the growth in test [1] was 68.2%; in test [2] it was 90.5%; in test [3] it was 94.6%; in test [4], 77.6%; in [5], 90.5%; in test [6] it was 96.2%. Moreover, the growth is 91.6% in [7], 77.9% in test [8] and 71.4% in [9].
Take `CCC[S@@](=O)c1ccc2nc(NC(=O)OC)[nH]c2c1`: the growth in [1] was 95%; in [2], 77.1%; in test [3] it was 102%; in test [4], 98.9%; in test [5], 63.6%; in [6] it was 93.5%. In addition, the growth in [7] is 91.2%; in test [8], 91.5%; in [9] it was 78.1%.
For the molecule `Cc1c(Br)cccc1NC(=O)c1sc2nc3c(cc2c1N)CN(Cc1ccccc1)CC3`, the growth in test [1] was 4.4% (active); in test [2], 14.1%; in test [3], 36.7%; in [4], 28.1%; in [5], 22.8%; in [6], -7.95% (active). Also, the growth in test [7] was 11.3%; in test [8] it was 24.2%; in test [9], 43%.
Regarding `N#CC1(C#N)C2=C(CCCC2)NC(c2c(F)cccc2Cl)C1(C#N)C#N` (stereo not given), the growth is 43.4% in test [1]; 86.9% in [2]; 87.7% in test [3]; 66.9% in test [4]; 79.7% in test [5]; 20.3% in test [6]. Moreover, the figures for the growth in test [7], in test [8] and in [9] were 43.4%, 76.6% and 79.7%, respectively.
As to `COc1ccc(/C=C/C(=O)C(CC2CCC2)C(=O)/C=C/c2ccc(OC)c(OC)c2)cc1OC`, the growth in test [1] is -7.68% (active); in [2], 3.28% (active); in [3], -12.9% (active); in test [4] it was 35.2%; in [5] it was 16.2%; in test [6], -33.2% (active). Further, the growth in [7] was 25.4%; in test [8] it was 3.14% (active); in test [9] it was -5.5% (active).
As for `O=C1c2ccccc2C(=O)c2c1oc1c2c(=O)[nH]c2ccccc21`, the growth was 62.7% in [1]; 35.6% in test [2]; 102% in test [3]; -5.49% (active) in test [4]; 104% in test [5]; -14.8% (active) in test [6]. In addition, the growth in test [7] is 88.3%; in test [8], 40.8%; in test [9], 22.5%.
Consider `CCn1cc(C(=O)O)c(=O)c2cc(F)c(N3CCN(CC(=O)Nc4ccc(/C(C)=N/OC)cc4)CC3)cc21`, for which the growth is 105% in test [1]; 92.3% in test [2]; 101% in test [3]; 103% in test [4]; 85.1% in [5]; 97.6% in test [6]. Besides, the growth in [7] was 94.7%; in [8], 97.8%; in test [9] it was 70.3%.
Take `CCOC(=O)c1c(C(F)(F)F)n([O-])c2ccc(Cl)cc2[n+]1=O`: the growth in test [1] is -69.8% (active); in [2] it was -42.6% (active); in test [3] it was -27.8% (active); in test [4], -35.3% (active); in test [10], -30.3% (active); in [6], -70.5% (active). The growth was 13.8% in [7], 8.49% (active) in test [8] and -53% (active) in test [9].
Consider `Cc1nc2sc(C(=O)Nc3ccccc3Cl)c(N)c2cc1C(C)O` (stereo not given), for which the growth is 88.1% in test [1]; 95% in [2]; 97.8% in [3]; 97.9% in [4]; 92.9% in test [10]; 88.8% in [6]. Further, the growth in test [7] is 88.1%; in test [8], 71.7%; in [9], 86.4%.
With `COc1ccccc1Nc1nnc(-c2ccc(Cl)cc2)o1`, the growth is 29.2% in test [1]; 60.1% in [2]; 86.5% in test [3]; 68.3% in test [4]; 52.8% in test [10]; 8.06% (active) in test [6]. The growth was 64.5% in test [7], 20.8% in test [8] and 32.4% in test [9].
